# Rows were chosen to be rich in hits. Some 2.9% of all compounds tested hit in one or more screens of this group.
# DAGLB inhibitor: blocks human DAGLB lipase activity | Q8NCG7 | HEK293T DAGLB membrane lysate, EnzChek fluorogenic substrate | inhibition, % at 5.17 µM | hit rate 0.059% among 340,000 | AID 504411; in the data active = inhibition above about 34%;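 also: 0% = enzyme with vehicle and 100% = wells lacking enzyme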
# Cardio protect: myocardial damage modulation in H9c2 cells | protection from H2O2 cell death, % at 20 µM | H9c2 cardiomyocytes, H2O2 injury protection, ATPLite, 2 h | hit rate 0.63% among 360,000 | AID 588492;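 active = compounds giving at least 50% protection of heart cells from peroxide-induced death in the single-dose screen, raw or plate-pattern-corrected value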;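 also: 0% = DMSO wells with peroxide and 100% = DMSO wells without peroxide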
# Myeloid diff 2: myeloid differentiation induction | ER-HoxA9 myeloid progenitors, lysozyme-GFP differentiation, flow cytometry | calls only at 10 µM | hit rate 1% among 360,000 | AID 624256;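 active = normalized GFP-positive differentiation at or above the plate's own cutoff, the solvent-only control mean plus 3 SD; inconclusive = no clear call, values can overlap the other calls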;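 also: cells exposed to compound for four days before flow analysis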
# ABHD5 PLIN5 PPI: ABHD5-PLIN5 protein interaction inhibition. Split G. princeps luciferase complementation, luminescence, 4 h. inhibition, % at 4 µM. Q00G26+Q8WTS1. AID 602281. hit rate 0.78% among 360,000;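 active = inhibition above the mean inhibition across every tested compound plus 3 SD, cut at about 22% in these data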;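 also: 0% = DMSO only wells and the 100% control is not disclosed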
# Target sequence (Q00G26 whole entry, looked up): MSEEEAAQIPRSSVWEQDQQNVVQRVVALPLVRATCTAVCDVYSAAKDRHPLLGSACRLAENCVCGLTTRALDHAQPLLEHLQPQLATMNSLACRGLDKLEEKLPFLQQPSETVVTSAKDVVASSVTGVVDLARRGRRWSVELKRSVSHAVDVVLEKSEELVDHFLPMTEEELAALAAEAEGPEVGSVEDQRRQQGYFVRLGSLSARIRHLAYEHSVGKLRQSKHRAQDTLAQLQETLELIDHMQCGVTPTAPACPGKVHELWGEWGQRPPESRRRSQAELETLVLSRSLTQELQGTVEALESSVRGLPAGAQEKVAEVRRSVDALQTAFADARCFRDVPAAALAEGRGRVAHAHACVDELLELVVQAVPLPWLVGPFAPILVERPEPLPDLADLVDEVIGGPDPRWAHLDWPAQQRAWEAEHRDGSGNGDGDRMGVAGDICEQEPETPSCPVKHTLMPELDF
# Target sequence (Q8WTS1 whole entry, looked up): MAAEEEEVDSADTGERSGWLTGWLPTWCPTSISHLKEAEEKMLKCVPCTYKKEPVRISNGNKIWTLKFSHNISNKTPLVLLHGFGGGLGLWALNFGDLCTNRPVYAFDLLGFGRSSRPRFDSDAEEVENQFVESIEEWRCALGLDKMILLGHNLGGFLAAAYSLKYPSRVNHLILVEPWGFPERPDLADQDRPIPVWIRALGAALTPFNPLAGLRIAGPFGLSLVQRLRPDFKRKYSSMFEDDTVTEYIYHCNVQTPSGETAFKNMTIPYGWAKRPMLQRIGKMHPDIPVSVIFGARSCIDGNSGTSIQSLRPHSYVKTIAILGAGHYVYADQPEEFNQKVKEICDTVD
# HGIII-sPLA2 inh: Inhibits HGIII-sPLA2 liposome hydrolysis, primary screen. Q9NZ20. QFRET BODIPY PC-A2 liposome hydrolysis, fluorescence. inhibition, % at 12.2 µM. hit rate 0.56% among 370,000. AID 743126;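 active = inhibition above mean plus 3 SD of compounds lying within the high and low control bounds, cut at about 19% in these data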;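 also: 0% = median of test compound wells and 100% = no enzyme DMSO wells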
# Rtt109 HAT inh: C. albicans Rtt109 histone acetyltransferase inhibition; Q5AAJ8; purified Rtt109/Vps75, ThioGlo CoA-SH fluorescence, 4 h; inhibition, % at 34.9 µM; hit rate 0.16% among 330,000;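 active = inhibition of at least 50% in every replicate; inconclusive = best replicate reaches 50% inhibition but some replicates fall short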
# * hit, by the source's call; i = inactive; u = inconclusive; x = not tested or not shown; + = active, no number.
SMILES,DAGLB inhibitor,Cardio protect,Myeloid diff 2,ABHD5 PLIN5 PPI,HGIII-sPLA2 inh,Rtt109 HAT inh
COc1cccc(C(=O)/C=C2\NCCc3cc(OC)c(OC)cc32)c1,-7,22,i,1,-3,x
COc1cc(Nc2nc3ccccc3n3nnnc23)cc(OC)c1OC,-6,68*,i,3,7,-1
CCOC(=O)c1[nH]c(C)c(C(=O)Nc2cccc(Cl)c2C)c1C,-2,2,+,-3,-2,6
C=CCn1c(-c2c[nH]c3ccccc23)n[nH]c1=S,1,4,i,-5,1,-16
COc1cc(/C=C2/C(=O)NN(c3ccc(Cl)cc3)C2=O)cc(Br)c1O,22,4,i,-4,-13,-9
COc1ccc(NC(=O)c2cccc(NC(=O)C(C)C)c2)c([N+](=O)[O-])c1,3,-7,i,3,9,5
CN(C)c1ccc(C=c2c3ccccc3n3c2cc(-c2ccc(Cl)cc2)[n+]3C)cc1,14,-16,u,18,48*,-16
Cc1nc2ccc(C(=O)c3ccccc3)cc2[nH]1,1,6,i,5,0,5
C=CCN1C(=O)/C(=C2/Sc3ccc(OC)cc3N2C)SC1=NCc1ccccc1,1,-2,i,-2,-2,6
CCOc1cc(/C=N/NC(N)=O)cc(Br)c1OCC(=O)Nc1cccc2ccccc12,4,57*,i,-3,-5,4
C=CCc1ccccc1OCC(=O)N/N=C/c1ccc(OC(C)=O)cc1OC(C)=O,2,73*,u,20,-26,10
O=C(NNC(=O)c1cccnc1SCc1cccc([N+](=O)[O-])c1)c1ccccn1,10,83*,u,8,-10,x
O=C(CNC(=O)C1COc2ccccc2O1)N/N=C\c1cccc(O)c1 (centres undefined),-1,-2,i,7,-3,9
CC[C@]12c3[nH]c4ccccc4c3CCN1C(=O)C(CC(=O)NCCCn1ccnc1)C[C@@H]2C(=O)N1CCN(C(=O)C2CC2)CC1 (some centres undefined),-1,7,+,9,11,6
O=C(N/N=C/c1cc(Cl)cc([N+](=O)[O-])c1O)c1ccccc1NS(=O)(=O)c1cccs1,2,50*,i,2,4,17
CCCN(CCC)S(=O)(=O)c1ccc(C(=O)Nc2nnc(-c3cccc(OC)c3)o2)cc1,4,31,i,2,14,8
CCOc1cc(NC(=O)C2CCCO2)c(OCC)cc1NC(=O)C1CC1 (centres undefined),0,0,i,-1,0,0
CCC(C)N(C(=O)COC(=O)CCc1c[nH]c2ccccc12)C1CCS(=O)(=O)C1 (centres undefined),0,-8,i,-2,-22,-13
COCCn1nnnc1CN(Cc1ccco1)Cc1cc2cc3c(cc2[nH]c1=O)OCO3,-1,0,i,22*,-2,2
COC(=O)c1ccccc1NC(=O)c1ccc2nccnc2c1,0,64*,i,-2,-2,-10
O=Cc1cnc(N2CCN(c3ccccc3)CC2)s1,1,3,i,-4,-3,3
CC(=O)n1cc(/C=N/NC(=O)c2sc(C)nc2C)c2ccccc21,-1,56*,i,0,-11,-2
CN(c1cccc(NC(=O)c2ccc(Cl)c(S(=O)(=O)N3CCOCC3)c2)c1)S(C)(=O)=O,0,3,+,0,1,-5
CCc1nc2ccc(C(=O)NCc3cccs3)cn2c1N(C)Cc1nccs1,x,48*,i,-3,11,x
CCOc1ccccc1N,-2,0,i,0,-4,-6
SMILES,DAGLB inhibitor,Cardio protect,Myeloid diff 2,ABHD5 PLIN5 PPI,HGIII-sPLA2 inh,Rtt109 HAT inh
COc1cc(/C=C2\SC(N3CCc4ccccc4C3)=NC2=O)cc(OC)c1OC,-1,52*,i,0,17,-2
O=C(NCCc1c[nH]c2ccccc12)C(=O)NCC(c1ccco1)N1CCN(c2ccccc2F)CC1 (centres undefined),3,63*,i,-5,x,-7
COc1ccccc1C1CC(c2cccs2)=NN1C(=O)CCC(=O)O (centres undefined),-2,5,i,-2,5,-10
COCC(C)N=Cc1c(O)[nH]c2ccccc12 (centres undefined),4,1,i,11,9,-13
Cc1ccccc1NC(=O)NCC1CCN(c2ccc(S(=O)(=O)N3CCOCC3)cc2)CC1,2,-3,i,-13,1,6
Cc1ccc(OC(C)C(=O)Nc2ccc(F)cc2)c([N+](=O)[O-])n1 (centres undefined),-2,7,i,-3,-5,2
CC(C)(C)C(=O)N1CCN(c2nc3ccc(Br)cc3s2)CC1,1,-6,+,-9,5,-7
CCCCNC(=O)c1cn(-c2ccc(OCC)cc2)c(=O)c2cc(OC)c(OC)cc12,1,65*,i,0,6,-5
CCCCCCCCCn1c2c(c(=N)c3c1CCC3)CCC2,8,-20,x,21,x,68*
CCCCN(CC)S(=O)(=O)c1ccc(C(=O)Nc2nnc(CSC)o2)cc1,3,15,i,-4,-11,-2
O=C(CSc1nnc(-c2ccncc2)n1CC1CCCO1)Nc1cccc(O)c1 (centres undefined),1,0,i,4,6,-2
COc1cccc(-c2cnc3c(NC(C)=O)cc(-c4cccc(NS(C)(=O)=O)c4)cn23)c1,x,63*,i,-4,-31,x
O=C(c1cc([N+](=O)[O-])ccc1N1CCCC1)N1CCCC1,0,2,i,2,-2,4
Fc1ccc(NC(=S)Nc2ccc3nccnc3c2)cc1,2,62*,i,-28,7,3
COn1c(=O)c(-c2cccs2)[n+]([O-])c2ccccc21,-1,45,i,-3,1,6
CN(Cc1ccccc1)C(=S)Nc1ccc2nc3n(c(=O)c2c1)CCCCC3,0,-3,i,1,-1,10
S=C(NCCN1CCOCC1)Nc1cccc2ccccc12,1,0,i,0,6,-3
Cc1cc(C(=O)N2CCCC(CO)(Cc3ccc(F)cc3F)C2)nn1C (centres undefined),1,-5,+,6,2,x
CC(C)CC(=O)NC(=S)Nc1ccc(N2CCOCC2)cc1,0,4,+,1,9,11
